Measurements reported in PubChem BioAssay (EPA / NIEHS).
Active and inactive are the calls of the source. The calls were made as follows: active = hit-call score of the fitted dose curve at least 0.9, where 1 is the maximum; inactive = score below 0.9.

assay: ATG_PPRE_CIS: Attagene CIS-FACTORIAL HepG2 Assay for human Peroxisome Proliferator-activated Response Element (PPRE) (AID 2282958); settings: HepG2 PPRE cis-element reporter, Attagene transcription factor profiling; actives raise or lower the signal
In short: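 DMSO served as negative control and baseline for bidirectional curve fitting. Signal came from PPRE-regulated reporter mRNA in HepG2 cells, measured 24 h post-dosing by RT-PCR, 6-FAM primer extension and capillary electrophoresis.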

outcome, inactive:
C[Si](C)(C)O[Si](C)(C)C
CCCN(CCC)S(=O)(=O)c1ccc(C(=O)O)cc1
C=C1CC[C@H](O)C/C1=C/C=C1\CCC[C@]2(C)[C@@H]([C@H](C)/C=C/[C@H](C)C(C)C)CC[C@@H]12
CCC(C)S (stereo not drawn)
CCCCCCC(CO)CCCC (stereo not drawn)
CCN(CC)C(=O)N(CC)CC
COC(=O)c1ccc([N+](=O)[O-])cc1
c1ccc2[nH]cnc2c1
COC(=O)C=C(C)CCC=C(C)C
CC(C)(N=C=O)c1cccc(C(C)(C)N=C=O)c1
N#Cc1ccc(CC(=O)c2cccc(C(F)(F)F)c2)cc1
O=[N+]([O-])c1cccc(Cl)c1
CCCCC1(COC(=O)CCC(=O)O)C(=O)N(c2ccccc2)N(c2ccccc2)C1=O
Nc1ccc2cc(S(=O)(=O)O)cc(O)c2c1N=Nc1ccccc1C(F)(F)F
NC1CCCCC1N (stereo not drawn)
CCC1(C)NC(=O)NC1=O (stereo not drawn)
CC1C2CC(CC2C2CCCC(O)C2)C1(C)C (stereo not drawn)
CCCC(O)C(O)CO (stereo not drawn)
CC(C)CC(C)CC(O)CC(C)C (stereo not drawn)
Cc1ccc(S(N)(=O)=O)cc1
CC1(C)O[C@@H]2C[C@H]3[C@@H]4CCC5=CC(=O)C=C[C@]5(C)[C@@]4(F)[C@@H](O)C[C@]3(C)[C@]2(C(=O)CO)O1
CC(C)(CO)[C@@H](O)C(=O)NCCC(=O)O
Cc1c(Cl)cccc1[N+](=O)[O-]
CC1(C)COCN1
CCCOC(=O)c1c(Cl)c(Cl)c(Cl)c(Cl)c1C(=O)OCCC
CC(C)Nc1nc(N)nc(Cl)n1
OCCCCC(O)CO (stereo not drawn)
Cc1cc(=O)oc2cc(N(C)C)ccc12
CS(=O)(=O)OCCCCOS(C)(=O)=O
CCOc1ccc(N=Nc2ccc(C=Cc3ccc(N=Nc4ccc(OCC)cc4)cc3S(=O)(=O)O)c(S(=O)(=O)O)c2)cc1
CN(C)c1cccc(O)c1
O=C(O)CCCCCCCCCCCC(=O)O
O=C(c1ccccc1)C(O)c1ccccc1 (stereo not drawn)
C[Si]1(C)O[Si](C)(C)O[Si](C)(C)O1
COc1cc(Cl)c(OC)cc1N
C=CCCC(=O)/C=C/C1C(C)=CCCC1(C)C (stereo not drawn)

AC50, active:
CCOC(=O)C(C#N)=C(c1ccccc1)c1ccccc1 154 µM
CCOC(=O)C1OC1c1ccccc1 (stereo not drawn) 21.6 µM
N[C@@H](Cc1cc(I)c(Oc2cc(I)c(O)c(I)c2)c(I)c1)C(=O)O 22.1 µM

assay: ATG_RORE_CIS: Attagene CIS-FACTORIAL HepG2 Assay for human RAR-related Orphan Receptor Element (RORE) (AID 2282959); settings: HepG2 Attagene cis-factorial RORE reporter, mRNA; actives raise or lower the signal
In short: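 Transfect HepG2 with MRTUs; treat 24 h; extract RNA; RT with oligo(dT); PCR with reporter-specific primers; 6-FAM primer extension; HpaI digest 2 h at 37 C; capillary electrophoresis. Fit vs DMSO, bidirectional.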

outcome, inactive:
C[Si](C)(C)O[Si](C)(C)C
CCCCCCC(CO)CCCC (stereo not drawn)
CC(C)(N=C=O)c1cccc(C(C)(C)N=C=O)c1
O=[N+]([O-])c1cccc(Cl)c1
NC1CCCCC1N (stereo not drawn)
CC1C2CC(CC2C2CCCC(O)C2)C1(C)C (stereo not drawn)
CCCC(O)C(O)CO (stereo not drawn)
CC(C)CC(C)CC(O)CC(C)C (stereo not drawn)
CC1(C)O[C@@H]2C[C@H]3[C@@H]4CCC5=CC(=O)C=C[C@]5(C)[C@@]4(F)[C@@H](O)C[C@]3(C)[C@]2(C(=O)CO)O1
Cc1c(Cl)cccc1[N+](=O)[O-]
CC1(C)COCN1
OCCCCC(O)CO (stereo not drawn)
CS(=O)(=O)OCCCCOS(C)(=O)=O
CCOC(=O)C1OC1c1ccccc1 (stereo not drawn)

assay: ATG_Sox_CIS: Attagene CIS-FACTORIAL HepG2 Assay for human SRY-box transcription factor (SOX) (AID 2282960); settings: HepG2 Attagene cis-factorial SOX reporter, mRNA; actives raise or lower the signal
In short: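 Fluorescence-labelled cDNA fragments from reporter transcripts, sized by CE, give the signal. Cells: HepG2, transiently transfected with cis-regulated reporter units. Exposure 24 h; DMSO negative control; bidirectional curve fitting.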

outcome, inactive:
CCCN(CCC)S(=O)(=O)c1ccc(C(=O)O)cc1
C=C1CC[C@H](O)C/C1=C/C=C1\CCC[C@]2(C)[C@@H]([C@H](C)/C=C/[C@H](C)C(C)C)CC[C@@H]12
CCC(C)S (stereo not drawn)
CCN(CC)C(=O)N(CC)CC
COC(=O)c1ccc([N+](=O)[O-])cc1
c1ccc2[nH]cnc2c1
COC(=O)C=C(C)CCC=C(C)C
N#Cc1ccc(CC(=O)c2cccc(C(F)(F)F)c2)cc1
CCCCC1(COC(=O)CCC(=O)O)C(=O)N(c2ccccc2)N(c2ccccc2)C1=O
Nc1ccc2cc(S(=O)(=O)O)cc(O)c2c1N=Nc1ccccc1C(F)(F)F
CCC1(C)NC(=O)NC1=O (stereo not drawn)
CCOC(=O)C(C#N)=C(c1ccccc1)c1ccccc1
Cc1ccc(S(N)(=O)=O)cc1
CC(C)(CO)[C@@H](O)C(=O)NCCC(=O)O
CCCOC(=O)c1c(Cl)c(Cl)c(Cl)c(Cl)c1C(=O)OCCC
CC(C)Nc1nc(N)nc(Cl)n1
Cc1cc(=O)oc2cc(N(C)C)ccc12
CCOc1ccc(N=Nc2ccc(C=Cc3ccc(N=Nc4ccc(OCC)cc4)cc3S(=O)(=O)O)c(S(=O)(=O)O)c2)cc1
CN(C)c1cccc(O)c1
O=C(O)CCCCCCCCCCCC(=O)O
N[C@@H](Cc1cc(I)c(Oc2cc(I)c(O)c(I)c2)c(I)c1)C(=O)O
O=C(c1ccccc1)C(O)c1ccccc1 (stereo not drawn)
C[Si]1(C)O[Si](C)(C)O[Si](C)(C)O1
COc1cc(Cl)c(OC)cc1N
C=CCCC(=O)/C=C/C1C(C)=CCCC1(C)C (stereo not drawn)
